From PubChem BioAssay (Tox21)
Where “and” joins values, the source holds several entries; their conditions need not be identical. Equal values may be shown once. Results filed as inconclusive are left out. A structure can be active in one record and inactive in another. Calls of active or inactive are those of the source. Unless noted, the call rests on the fitted dose curve; in most records, active means well fitted curve in the direction sought with a large enough effect in the repeat runs; inconclusive means weak or mixed curves; inactive means no such curve, though single readings can be large; an effect the other way counts as inactive or inconclusive.

Assays:
[1] = qHTS assay for small molecule agonists of the p53 signaling pathway (AID 651631; calls by dose curve; further: nearly all actives have a fitted effect of over 15% in size; further: potency means the concentration at half of the fitted maximal effect)
Outline: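 Stably transfected HCT-116 cells (beta-lactamase behind p53 response elements) get compounds after a 5 h settling period; 16 h later at 37 °C, FRET substrate is loaded and fluorescence read after 2 h.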

[2] = qHTS assay for small molecule disruptors of the mitochondrial membrane potential - cell viability (AID 720634; calls by dose curve; further: nearly all actives have a fitted effect of over 20% in size; further: potency means the concentration at half of the fitted maximal effect)
Outline: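 HepG2 cells seeded overnight at 37 C, then exposed to compound or DMSO for 1 hr at 37 C, 5% CO2. m-MPI dye added, then CellTiter-Glo for 30 min at room temperature; viability read as ATP luminescence.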

[3] = qHTS assay to test for compound auto fluorescence at 590 nm (red) in HepG2 cells (AID 720674)
Outline: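 We screened compounds on adherent HepG2 cells, incubating them for an hour at 37 C in 5% CO2 before reading emission at 590 nm under 540 nm excitation; values reflect equivalence to Rose Bengal sodium fluorescence.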

[4] = qHTS assay to test for compound auto fluorescence at 535 nm (green) in HepG2 cells (AID 720675)
[5] = qHTS assay to test for compound auto fluorescence at 460 nm (blue) in HEK293 cells (AID 720678)
Outline: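 Auto fluorescence in the blue band was quantified as triamterene equivalency. HEK293 cells were seeded at 2,000/well, dosed after a 4-5 hr attachment, and kept overnight at 37C before the 405/460 nm reading.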

[6] = qHTS assay to test for compound auto fluorescence at 590 nm (red) in HEK293 cells (AID 720679)
Outline: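 Autofluorescence equivalency to Rose Bengal sodium, 540/590nm, in HEK293 cells exposed overnight to 23 nL compound per well.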

[7] = qHTS assay to test for compound auto fluorescence at 535 nm (green) in HEK293 cells (AID 720680)
[8] = qHTS assay to test for compound auto fluorescence at 535 nm (green) in HEK293 cell free culture (AID 720682)
Outline: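 Using fluorescein as calibrant, autofluorescence was quantified at 485/535 nm in cell-free DMEM containing 10% FBS after pintool addition of compound or vehicle.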

[9] = qHTS assay to test for compound auto fluorescence at 590 nm (red) in HEK293 cell free culture (AID 720683)
Outline: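 Red-channel autofluorescence of compounds in culture medium (DMEM, 10% FBS), no cells, measured at 540/590 nm. Rose Bengal sodium is the reference fluorophore for equivalence.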

[10] = qHTS assay to test for compound auto fluorescence at 590 nm (red) in HepG2 cell free culture (AID 720684)
Outline: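 Plate contents were MEM with 10% FBS plus test compound or DMSO, no cells. Fluorescence was recorded with 540 nm excitation and 590 nm emission.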

[11] = qHTS assay to test for compound auto fluorescence at 460 nm (blue) in HepG2 cell free culture (AID 720685)
Outline: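 Compound (23 nL) or DMSO pinned into cell-free MEM with 10% FBS; blue fluorescence read at 405/460 nm excitation/emission, expressed as auto-fluorescence equivalency to triamterene.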

[12] = qHTS assay to test for compound auto fluorescence at 535 nm (green) in HepG2 cell free culture (AID 720686)
[13] = qHTS assay to test for compound auto fluorescence at 460 nm (blue) in HepG2 cells (AID 720687)
Outline: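 Blue-channel autofluorescence (Ex/Em 405/460 nm, triamterene-equivalent) was measured after 1 hr compound exposure at 37 C, 5% CO2. Cells were HepG2, plated overnight at 37 C in MEM plus 10% FBS.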

[14] = target: Glucocorticoid receptor (Homo sapiens) (UniProt P04150); assay: qHTS assay to identify small molecule antagonists of the glucocorticoid receptor (GR) signaling pathway (AID 720692; active means well fitted inhibition curve with a large enough effect in the signal ratio in the repeat runs, not every such curve was filed as active; the % refers to the signal ratio; further: potency means the concentration at half of the fitted maximal effect)
Chain of Glucocorticoid receptor (Homo sapiens) (P04150 whole entry, looked up): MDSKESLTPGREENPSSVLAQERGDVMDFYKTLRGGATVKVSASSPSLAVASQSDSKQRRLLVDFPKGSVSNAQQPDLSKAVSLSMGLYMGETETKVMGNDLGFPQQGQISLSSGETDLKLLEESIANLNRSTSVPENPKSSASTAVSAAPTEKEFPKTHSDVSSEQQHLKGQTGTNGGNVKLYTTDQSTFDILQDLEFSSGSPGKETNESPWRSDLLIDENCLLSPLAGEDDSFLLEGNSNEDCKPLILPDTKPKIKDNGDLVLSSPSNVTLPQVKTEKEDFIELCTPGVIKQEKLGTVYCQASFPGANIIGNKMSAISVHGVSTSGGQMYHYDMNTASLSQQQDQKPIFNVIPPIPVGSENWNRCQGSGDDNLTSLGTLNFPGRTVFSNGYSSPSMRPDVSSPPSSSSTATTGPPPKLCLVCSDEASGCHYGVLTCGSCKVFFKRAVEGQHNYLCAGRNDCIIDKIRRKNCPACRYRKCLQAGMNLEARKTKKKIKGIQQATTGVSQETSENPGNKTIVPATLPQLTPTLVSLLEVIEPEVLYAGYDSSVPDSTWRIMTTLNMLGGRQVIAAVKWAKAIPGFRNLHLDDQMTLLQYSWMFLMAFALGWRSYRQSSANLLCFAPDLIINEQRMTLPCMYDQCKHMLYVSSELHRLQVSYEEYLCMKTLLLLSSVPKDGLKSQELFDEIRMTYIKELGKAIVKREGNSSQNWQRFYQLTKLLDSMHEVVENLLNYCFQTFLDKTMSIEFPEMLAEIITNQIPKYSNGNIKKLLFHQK
Outline: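 GR-bla HeLa cells (beta-lactamase reporter under glucocorticoid response element) were pre-plated 4 h at 37 C, treated with compounds plus 5 nM dexamethasone (final) for 18 h, then read by LiveBLAzer B/G FRET fluorescence after 2 h.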

[15] = qHTS assay to test for compound auto fluorescence at 460 nm (blue) in HEK293 cell free culture (AID 720681)
Outline: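 Blue fluorescence (Ex 405/Em 460 nm, triamterene-equivalent) was read immediately after pin transfer of compound or DMSO into medium (DMEM, 10% FBS) without cells.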

[16] = target: Glucocorticoid receptor (Homo sapiens) (UniProt P04150); assay: qHTS assay to identify small molecule agonists of the glucocorticoid receptor (GR) signaling pathway (AID 720691; active means well fitted activation curve with a large enough effect in the signal ratio in the repeat runs, not every such curve was filed as active; the % refers to the signal ratio)
Outline: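 GR-bla HeLa cells (beta-lactamase reporter under glucocorticoid response element) were plated 4 h at 37 C/5% CO2, given compounds in DMSO, and incubated 18 h at 37 C. LiveBLAzer B/G FRET substrate was added for 2 h at room temperature, then fluorescence intensity read.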

[17] = qHTS assay for small molecules that induce genotoxicity in human embryonic kidney cells expressing luciferase-tagged ATAD5 (AID 651632); further: nearly all actives have a fitted effect of over 15% in size
Outline: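 HEK293T cells carrying a luciferase reporter tagged to ATAD5 were exposed to compound or DMSO vehicle for 16 hr at 37C, 5% CO2. Amplite was added, and after 30 min at room temperature luciferase activity was read as a marker of ATAD5 induction.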

[18] = qHTS assay for small molecule agonists of the p53 signaling pathway - cell viability (AID 651633; calls by dose curve;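 further: p53RE-bla HCT reporter cells with a stable beta-lactamase p53 reporter; series mostly up to about 83 µM; nearly all actives have a fitted effect of over 30% in size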)
Outline: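 Viability counter-read: CellTiter-Glo luminescence (30 min, room temperature) in the same p53RE-bla plates. These plates had been exposed to compounds for 16 h at 37 C.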

[19] = qHTS assay for small molecules that induce genotoxicity in human embryonic kidney cells expressing luciferase-tagged ATAD5 - cell viability (AID 651634; calls by dose curve; further: nearly all actives have a fitted effect of over 25% in size)
Outline: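 HEK293T cells expressing luciferase-tagged ATAD5 were exposed to compound or DMSO for 15.5 hr at 37C, 5% CO2. Viability was then read as live-cell protease activity by CellTiter-Fluor fluorescence after 30 min at 37C.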

[20] = qHTS assay for small molecule disruptors of the mitochondrial membrane potential (AID 720635)
Outline: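 Mitochondrial membrane potential tracked with Mito-MPS dye, red aggregates (ex 540/em 590 nm) against green monomers (ex 490/em 535 nm). Compound treatment 1 hr at 37C, dye 30 min in HepG2.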

Measured: Potency

O=[N+]([O-])/C=C/c1ccccc1
inactive: [3] | [4] | [5] | [6] | [7] | [8] | [9] | [10] | [11] | [12] | [13]
active: [1] 2.47 µM and 2.43 µM | [14] 15.7 µM and 17.4 µM
62.1 µM (active) and inactive: [2]

C=CC(C)(CCC=C(C)C)OC(=O)c1ccccc1N (configuration not stated)
inactive: [1] | [2] | [3] | [4] | [6] | [7] | [15] | [8] | [9] | [11] | [12] | [13] | [16]

ClCc1ccccc1Cl
inactive: [17] | [18] | [19] | [2] | [3] | [4] | [5] | [6] | [7] | [15] | [9] | [10] | [11] | [12] | [13] | [16] | [14]

C[C@H]1[C@@H]2Cc3ccc(O)cc3[C@@]1(C)CCN2C
inactive: [17] | [18] | [19] | [2] | [20] | [3] | [4] | [6] | [7] | [8] | [9] | [10] | [11] | [12] | [13] | [16] | [14]

CN(C1CCCCC1)C1CCCCC1
inactive: [17] | [18] | [2] | [20] | [3] | [4] | [5] | [6] | [7] | [15] | [8] | [9] | [10] | [11] | [12] | [13] | [16] | [14]

CCC1CCC(=O)O1 (configuration not stated)
inactive: [17] | [18] | [2] | [20] | [3] | [4] | [5] | [6] | [7] | [15] | [8] | [9] | [10] | [11] | [12] | [13] | [16] | [14]

C=CC(=O)OCC
inactive: [17] | [18] | [19] | [3] | [4] | [6] | [7] | [8] | [9] | [10] | [11] | [12] | [13] | [16] | [14]
